High-throughput results: PubChem BioAssay, The Scripps Research Institute Molecular Screening Center
LYPLA1 counter = LYPLA1 (human) inhibition in PME1 counter-screen; O75608; recombinant LYPLA1, FP-Rh probe fluorescence polarization; inhibition, % at 5.9 µM; 320,000 compounds, 0.16% hits; AID 2174;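 active = inhibition above the mean of all tested compounds plus 3 SD, set per campaign, cut at about 14% in these data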;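 note: inhibitors block serine hydrolase probe labeling of LYPLA1 so polarization falls; 0% = enzyme with DMSO and 100% = wells lacking LYPLA1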
GSTO1 counter = blocks human GSTO1 in RBBP9 counter-screen | AID 1974 | recombinant GSTO1, activity-based probe fluorescence polarization | 300,000 compounds, 1.1% hits | inhibition, % at 5.96 µM;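 active = inhibition above the campaign mean inhibition plus 3 SD, cut at about 35% in these data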;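 note: 0% = GSTO1-1 with DMSO and 100% = wells lacking GSTO1-1 enzyme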
Target sequence (P78417 whole entry, looked up): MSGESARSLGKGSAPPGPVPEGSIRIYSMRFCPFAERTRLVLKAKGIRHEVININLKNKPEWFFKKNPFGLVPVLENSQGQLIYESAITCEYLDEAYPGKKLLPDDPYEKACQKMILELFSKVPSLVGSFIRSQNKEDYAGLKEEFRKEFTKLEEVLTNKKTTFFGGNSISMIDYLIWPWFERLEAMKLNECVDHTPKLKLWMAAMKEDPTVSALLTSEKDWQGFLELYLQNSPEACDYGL
ZTA DNA inh = ZTA (EBV) inhibition in EBNA-1 counter-screen; P03206; ZTA-DNA binding, fluorescence polarization; inhibition, % at 11 µM; 320,000 compounds, 0.15% hits; AID 2234; in the data active = inhibition above about 33%
EBNA-1 inh = blocks EBNA-1 binding to DNA | 300,000 compounds, 0.34% hits | EBNA-1 DNA binding, fluorescence polarization | inhibition, % at 14.8 µM | AID 1950; in the data active = inhibition above about 28%
LYPLA2 counter = LYPLA2 (human) inhibition in PME1 counter-screen. recombinant LYPLA2, FP-Rh probe fluorescence polarization. AID 2177. inhibition, % at 5.9 µM. 320,000 compounds, 0.38% hits;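 active = inhibition above the screen-wide mean plus 3 SD, limit set per campaign, cut at about 26% in these data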;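 note: 0% = LYPLA2 with DMSO and 100% = wells lacking LYPLA2 enzyme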
PAD4 inh = inhibitors of human PAD4. inhibition, % at 6.36 µM. 330,000 compounds, 0.41% hits. recombinant PAD4, RCA probe fluorescence polarization;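 active = percent inhibition above a cutoff equal to the mean of all tested compounds plus 3 SD, cut at about 15% in these data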;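 note: 0% = PAD4 with RCA probe and DMSO and 100% = probe without PAD4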
GSTO1 inh conf = confirmation of human GSTO1 inhibitors. shares compounds with GSTO1 counter. recombinant GSTO1, probe fluorescence polarization. inhibition, % at 5.96 µM. 2,400 compounds, 54% hits. AID 2176;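 active = inhibition above the primary screen's cutoff, its mean inhibition plus 3 SD, cut at about 35% in these data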;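 note: loss of polarization as inhibitors block binding of rhodamine sulfonate ester activity probe; 0% = GSTO1 with DMSO and 100% = wells lacking GSTO1 enzyme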
PAD4 FP conf = confirmation of human PAD4 inhibitors | shares compounds with PAD4 inh | recombinant PAD4, RCA probe fluorescence polarization | inhibition, % at 6.36 µM | 1,200 compounds, 28% hits | AID 488796;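 active = mean inhibition across replicates above the hit cutoff set by the earlier primary screen, cut at about 15% in these data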;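 note: inhibitors block active-site labeling by the probe so polarization falls; 0% = PAD4 with probe and DMSO and 100% = probe without PAD4 enzyme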
* hit, by the source's call. Only some compounds are listed: those with a hit (about 1.7% of all), similar ones and a draw of the others.

For C[C@]12C=CC(=O)C=C1CC[C@@H]1C2[C@@H](O)C[C@@]2(C)C1CC[C@]2(O)C(=O)COC(=O)CCC(=O)O (stereo partly drawn) the results were LYPLA1 counter 2, GSTO1 counter 0, ZTA DNA inh -1, EBNA-1 inh 0, LYPLA2 counter 2 and PAD4 inh 0.
Screening COc1ccc(OC)c(NC(=O)Cn2nc(C)c3ccccc3c2=O)c1 returned LYPLA1 counter -3, GSTO1 counter 10, ZTA DNA inh -7, EBNA-1 inh -8, LYPLA2 counter 1 and PAD4 inh 3.
Screening C/C(N)=C(/C#N)C(=O)CSc1nc2ccc(C)cc2[nH]1 returned LYPLA1 counter -2, GSTO1 counter 0, ZTA DNA inh 5, EBNA-1 inh 0, LYPLA2 counter -2 and PAD4 inh 0.
`COc1ccc(N2CCN(CC(=O)c3ccc(Cl)cc3)CC2)cc1` gave LYPLA1 counter -4, GSTO1 counter 7, ZTA DNA inh -4, EBNA-1 inh 9, LYPLA2 counter 1 and PAD4 inh 1.
For CC(=O)Oc1ccc(/C=C2/C(=O)N(c3ccccc3)N=C2C)cc1 the results were LYPLA1 counter 3, GSTO1 counter 52*, ZTA DNA inh -25, EBNA-1 inh 13, LYPLA2 counter 4, PAD4 inh 54*, GSTO1 inh conf 14 and PAD4 FP conf 0.
`Oc1c(Br)cc(Br)cc1CNc1cccc2cccnc12` gave LYPLA1 counter -1, GSTO1 counter 67*, ZTA DNA inh 12, EBNA-1 inh 6, LYPLA2 counter 14, PAD4 inh 18*, GSTO1 inh conf 92* and PAD4 FP conf -2.
Screening Cc1ccc(Oc2ccc(C(F)(F)F)cc2[N+](=O)[O-])c([N+](=O)[O-])n1 returned LYPLA1 counter 1, GSTO1 counter 11, ZTA DNA inh 1, EBNA-1 inh 6, LYPLA2 counter 3 and PAD4 inh -3.
For O=C(CNC(=O)c1ccco1)NCC(=O)OCC(=O)c1ccc(Cl)c([N+](=O)[O-])c1 the results were LYPLA1 counter 5, GSTO1 counter 11, ZTA DNA inh -15, EBNA-1 inh -2, LYPLA2 counter 11 and PAD4 inh -1.
`CCOc1cc(/C=C2/C(=O)N(c3ccccc3)N=C2C)ccc1OC(=O)c1cccs1` gave LYPLA1 counter -5, GSTO1 counter 66*, ZTA DNA inh 6, EBNA-1 inh 6, LYPLA2 counter 1, PAD4 inh 54*, GSTO1 inh conf 4 and PAD4 FP conf 2.
Screening O=C(O)c1ccc(/C=C2\SC(=S)N(Nc3ccccc3)C2=O)cc1 returned LYPLA1 counter -2, GSTO1 counter 1, ZTA DNA inh 5, EBNA-1 inh 2, LYPLA2 counter 0 and PAD4 inh 0.
`Cc1ccnc(NC(=O)Nc2ccc(F)cc2)c1` gave LYPLA1 counter -2, GSTO1 counter -1, ZTA DNA inh 3, EBNA-1 inh 3, LYPLA2 counter -8 and PAD4 inh 4.
COc1ccc(/C=C2/C(=O)N(c3ccccc3)N=C2C)cc1 was read as LYPLA1 counter 0, GSTO1 counter 47*, ZTA DNA inh -8, EBNA-1 inh 0, LYPLA2 counter -1, PAD4 inh 57*, GSTO1 inh conf 11 and PAD4 FP conf 3.
For COc1cc(/C=C2\CCCc3c2nc2ccccc2c3C(=O)O)cc(Br)c1O the results were LYPLA1 counter 4, GSTO1 counter -2, ZTA DNA inh 8, EBNA-1 inh -12, LYPLA2 counter -1 and PAD4 inh -5.
Screening O=C(O)CCNc1cc(N2CCN(C(=O)c3ccco3)CC2)c2noc3c2c1C(=O)c1ccccc1-3 returned LYPLA1 counter 3, GSTO1 counter 63*, ZTA DNA inh 163*, EBNA-1 inh 127*, LYPLA2 counter 0, PAD4 inh 21*, GSTO1 inh conf 75* and PAD4 FP conf -46.
COc1cccc(C(c2c(C)[nH]n(-c3ccccc3)c2=O)c2c(C)[nH]n(-c3ccccc3)c2=O)c1O was read as LYPLA1 counter 0, GSTO1 counter 65*, ZTA DNA inh -6, EBNA-1 inh 6, LYPLA2 counter 3, PAD4 inh 64*, GSTO1 inh conf 38* and PAD4 FP conf -3.
